The text below walks through data of PubChem BioAssay AID618 (Sanford-Burnham Center for Chemical Genomics, 2007).

The whole screen tested about 87,000 compounds, of which about 540 (0.62%) were called active. How the calls were made is not given here. Shown is part of a subset that was picked to be rich in actives. Where a call stands in place of a potency, no number is given. Potency and affinity values are given separately.

The experiment can be described thus: MT1-MMP gene expression reporter suppression – cell-based, luciferase reporter, luminescence (AID 618).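 Further: actives suppress MT1-MMP promoter-driven transcription so potencies describe inhibitors.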 To be noted: MT1-MMP promoter luciferase reporter cells. (In general: Reporter assays use an easily measured gene product as a stand-in for the process of interest.)
`CN(C(=O)c1ccco1)c1nnc(C23CC4CC(CC(C4)C2)C3)s1`: the outcome was inactive.
As for `Cc1ccc(NC(=O)c2cccs2)cc1`, the entry is “inactive”; as for `Cc1ccc(-c2nc(N/N=C/c3cccnc3)c3ccccc3n2)cc1`, “inactive”; as for `COc1cccc(C=Nc2ccc3c(c2)OCCO3)c1O`, “inactive”.
Then `O=C(NC(NC1CCS(=O)(=O)C1)C(=O)c1ccccc1)c1ccc(Cl)cc1` (stereo not drawn), with “inactive”; and `O=c1c2ccccc2cnn1-c1nc2ccccc2s1`, with “active”.
Then `COc1ccc(CCNc2oc(-c3ccco3)nc2C#N)cc1`, with “inactive”.
Consider `CN(C)S(=O)(=O)N1CCN(C(=O)N2CCOCC2)CC1`, for which the call was inactive.
Then `CN(C)S(=O)(=O)c1ccc2nc(NC(=O)c3cccs3)sc2c1`, with “inactive”.
Then `Cc1sc2ncnc(Oc3ccc(-n4ccnc4)cc3)c2c1C`, with “inactive”.
`Cc1ccc2c(c1)-c1ccccc1S(=O)(=O)N2`: the outcome was inactive.
Then `c1ccc(-n2ncc3c(N4CCN(c5ccccn5)CC4)nc(N4CCCCC4)nc32)cc1`, with “inactive”; and `CCn1c(-c2ccco2)nc2ccccc21`, with “inactive”; and `COC(=O)CCS(=O)(=O)c1nc(-c2ccccc2)cc(C(F)(F)F)n1`, with “inactive”.
For `O=C(C1c2ccccc2Oc2ccccc21)N1CCN(c2ccc(Cl)cc2)CC1`, the compound was called inactive.
Then `Cc1ccc2nc(C3CCN(C(=O)NCc4ccccc4)CC3)[nH]c2c1`, with “inactive”.
Then `COCCCNC(=O)c1ccc2c(c1)OCO2`, with “inactive”; and `N#CC1=C(N)SC(N)=C(C#N)C1c1ccnc2ccccc12`, with “inactive”; and `CCCCOC(=O)c1ccc(NC(=O)CSc2nncn2C)cc1`, with “active”.
Then `CCc1nnc(NC(=O)CSc2nc3c(cc2C#N)CCCC3)s1`, with “inactive”; and `CCCc1[nH]n(-c2nc3ccccc3s2)c(=O)c1C=NCC(C)C`, with “inactive”.
As to `N#Cc1nc(-c2ccco2)oc1N1CCN(c2cccc(Cl)c2)CC1`, the compound was called inactive.
As for `Cc1cccc(NC(=O)CSc2nnc(-c3ccccc3C)o2)c1`, the entry is “inactive”; as for `COc1ccc(CNc2nc3ccccc3n2CCN2CCOCC2)cc1`, “inactive”; as for `O=c1/c(=C\c2cccn2-c2ccccc2)sc2nc3ccccc3n12`, “inactive”.
As for `Oc1ccc(Nc2nc(-c3ccc4ccccc4c3)cs2)cc1`, the entry is “active”; as for `CCOC(=O)N1CCN(C(=O)c2ccc(N(Cc3ccc(C)cc3)S(C)(=O)=O)cc2)CC1`, “inactive”.
Turning to `O=C(Oc1ccc(Br)cc1)c1cncc(Br)c1`, the compound was called inactive.
Turning to `Cc1ccc(C(=O)Nc2cccc(C(=O)O)c2)cc1S(=O)(=O)N1CCOCC1`, the call was inactive.
As for `COc1cccc(-c2nnn(CCC(=O)O)n2)c1`, the entry is “inactive”.
As for `COc1ccc(Nc2nc(N3CCCC3)c3ccccc3n2)cc1`, the compound was called inactive.
On to `CCc1ccc(NC(=O)C(=O)NCCN2CCN(C(=O)c3ccco3)CC2)cc1`, for which the compound was classed as inactive.
Then `COc1ccccc1NC(=O)CSc1nnc(-c2ccc(C)cc2)o1`, with “inactive”; and `COC(=O)c1sc(S(=O)(=O)NCc2cccs2)c(C(=O)OC)c1C`, with “inactive”; and `O=C(CSc1nc2ccccc2s1)CSc1nc2ccccc2s1`, with “inactive”.
`COc1cccc(C(=O)Cn2c(=N)n(C)c3ccccc32)c1`: the compound was classed as active.
With `Cc1[nH]nc2c1C(C(C)C)C(C#N)=C(N)O2` (stereo not drawn), the compound was classed as inactive.
As for `CC1CCc2nc(NC(=O)c3ccco3)sc2C1` (stereo not drawn), the outcome was active.
For `Cc1ccc(-n2nc(-c3ccc(N)cc3)cc2N)cc1`, the compound was classed as inactive.
Turning to `OC(CN1C2=NCCN2c2ccccc21)c1ccc(Br)cc1` (stereo not drawn), the compound was called inactive.
As for `CCN(CC)C(=O)CSc1nnc(-c2ccccn2)n1-c1ccc(C)c(C)c1`, the entry is “inactive”; as for `CCOc1ccc(S(=O)(=O)N(C)c2ccc(OCC(=O)N3CCOCC3)cc2)cc1`, “inactive”.
For the compound `COC(=O)c1ccc(CSc2nnc(SCc3ccc(C(=O)OC)o3)s2)o1`, the result was inactive.
As for `c1ccc(-c2ccccn2)nc1`, the entry is “inactive”.
Then `Clc1ccc(NC2=NCCCCC2)cc1`, with “inactive”.
Consider `Cc1ccc(C(=O)NCCCNCCCNC(=O)c2ccc(C)nc2)cn1`, for which the result was inactive.
Turning to `COc1ccccc1NC(=O)N1CCN(c2ccc3nncn3n2)CC1`, the compound was called inactive.
Turning to `CCCCNC(=O)n1c(SC)nc2ccccc21`, the compound was called inactive.
Then `COc1ccc(C(=O)Nn2c(SCC(=O)NC3CCCC3)nc3ccccc3c2=O)cc1`, with “inactive”; and `O=C(NCCCO)C12CC3CC(CC(C3)C1)C2`, with “inactive”; and `c1ccc(-c2noc(-c3ccc4ccccc4c3)n2)nc1`, with “active”.
Then `CCCCN1Cc2cc(C(=O)c3cc(F)ccc3O)cnc2NC1=O`, with “inactive”; and `O=C(CSc1nc2ccccc2[nH]1)Nc1cc(C(F)(F)F)ccc1N1CCOCC1`, with “inactive”; and `O=C(NCCCN1CCOCC1)c1ccccc1`, with “inactive”.
Then `O=C(Nc1ccc(CN2CCOCC2)cc1)c1cccc(F)c1`, with “inactive”; and `c1cncc(CNc2c3c(nc4nnnn24)CCCC3)c1`, with “inactive”.
`CCCc1ccc(-c2cc(N)n[nH]2)cc1`: the call was inactive.
As for `COc1ccc(C(=O)Nc2nc3ccccc3[nH]2)cc1OC`, the entry is “inactive”; as for `Cc1ccc(C)c(CN2C(=O)C3(OCCCO3)c3ccccc32)c1`, “inactive”.
As for `O=c1/c(=C/c2ccc(O)cc2)sc2n1CCCN=2`, the entry is “inactive”; as for `Cc1ccc(S(=O)(=O)NCc2cccnc2)s1`, “inactive”.
Then `COc1ccc(C)cc1S(=O)(=O)N(C)CC(=O)Nc1ccccc1`, with “inactive”; and `Cc1c(C(=O)N2CCN(S(C)(=O)=O)CC2)oc2ccccc12`, with “inactive”.
Regarding `CC(C)(O)c1cc(=O)sc2nc3ccccc3n12`, the compound was classed as inactive.
On to `COc1ccc(C(=O)Nc2ccccn2)cc1`, for which the compound was called inactive.
As for `O=c1cc(CO)oc(CN2CCN(c3ccccc3F)CC2)c1O`, the entry is “inactive”; as for `CCCS(=O)(=O)c1nnnn1-c1cccc(OC)c1`, “active”.
Then `CC(C)n1nnnc1C(c1ccc(F)cc1)N1CCN(C2CCCC2)CC1` (stereo not drawn), with “inactive”.
As for `CCOC(=O)N1CCN(C(=O)Cn2cc3c(n2)CCCC3)CC1`, the entry is “inactive”; as for `CCOC(=O)c1[nH]c2c(c1C)C(=O)CC(c1ccc(F)cc1)C2` (stereo not drawn), “active”; as for `Brc1ccc2nc(CSc3ncn[nH]3)cn2c1`, “inactive”.
Consider `O=C(CN1CCN(c2ccccn2)CC1)N1c2ccccc2Sc2ccc(C(F)(F)F)cc21`, for which the compound was classed as inactive.
Turning to `Cc1cc(C(=O)Cn2nnc(-c3ccc(Cl)cc3)n2)c(C)n1CC1CCCO1` (stereo not drawn), the result was inactive.
Then `CC(C)(C)NC(=O)CC(c1ccccc1)c1ccccc1O` (stereo not drawn), with “inactive”; and `CCOC(=O)c1cc(C(=O)OCC)cc(-n2cc(O)c(C(=O)OCC)n2)c1`, with “inactive”; and `Cc1ccc2c(c1)c1c3n2CCN(C(=O)CN2CCN(C)CC2)C3CCC1` (stereo not drawn), with “inactive”.
Regarding `Cc1cnc(NC(=O)COc2cccc3c2OC(C)(C)C3)s1`, the call was inactive.
Take `COC(=O)c1sc(NC(=O)c2ccc(OC)cc2OC)nc1C`: the outcome was active.
Then `CCCc1cc(C(=O)Nc2cc(OC)c(Cl)cc2OC)no1`, with “inactive”; and `CCOc1cccc2cc(-c3nnc(-c4ccccc4)o3)c(=O)oc12`, with “inactive”.
As for `CCCC1=Nc2cc(C(=O)NCCCOCC)ccc2Sc2ccccc21`, the entry is “active”.
As for `Cc1ccccc1C1CC(c2ccc(F)cc2)Nc2nc(N)nn21` (stereo not drawn), the entry is “inactive”; as for `O=C(O)CCn1c(=S)oc2ccccc21`, “inactive”.
In the case of `Nc1nonc1C(=O)NCCNCc1cc(Br)ccc1OCc1ccc(F)cc1`, the compound was classed as inactive.
Then `CN(C)CCCN1c2ccccc2Sc2ccc(Cl)cc21`, with “inactive”.
Then `Cc1nc2ccc3nc(NC(=O)c4ccc5c(c4)OCCO5)sc3c2s1`, with “inactive”; and `COc1ccc(OC)c(C(C)NC=O)c1` (stereo not drawn), with “inactive”.
As for `O=C(Nc1nccs1)c1ccc(COc2ccccc2Br)o1`, the entry is “inactive”; as for `c1ccc2nc(-c3nc4ccccc4[nH]3)ccc2c1`, “active”.
As for `Cc1ccc(NC(=O)N2CCOCC2)c(C)c1`, the compound was called inactive.
In the case of `CCOC(=O)COc1cccc2c(=O)n(CC(=O)NCc3ccc4c(c3)OCO4)ccc12`, the outcome was inactive.
Turning to `COc1ccc(C(=O)Nc2cccc(C)c2)cc1`, the outcome was inactive.
Then `CNCc1ccc(OCc2ccccc2)c(OC)c1`, with “inactive”; and `COc1ccc(NC(=O)N2CCCC2C(=O)NCc2ccc(F)cc2)cc1` (stereo not drawn), with “inactive”.
Then `O=C(Nc1ccccc1C(=O)NCCCn1ccnc1)c1ccc(Cl)cc1Cl`, with “inactive”; and `Cc1cc(N)n(-c2nc(-c3cccnc3)nc3ccccc23)n1`, with “inactive”; and `CC1=CC(=C2C(=O)c3ccccc3C2=O)C=C(C)N1C`, with “inactive”.
Then `Cc1ncc(S(=O)(=O)c2ccc(Cl)cc2)c(-c2ccccc2)n1`, with “inactive”; and `CCSc1nnc(NC(=O)CSc2nccn2-c2cccc(C)c2C)s1`, with “inactive”.
For the compound `c1ccc(-c2nnc(-c3ccccn3)nn2)nc1`, the result was inactive.
As for `Cc1ccc(-c2cn3nc(C)c(C)nc3n2)cc1`, the entry is “active”.
For `Cc1nc2ccccc2nc1N1CCC(C)CC1`, the result was inactive.
Then `CCCOc1ccc2nc(NC(=O)OC)[nH]c2c1`, with “inactive”.
Take `Nc1nc(-c2cccc(Br)c2)cs1`: the outcome was inactive.
Regarding `CCOc1ccccc1OCCCC(=O)Nc1ccc(OC)nc1`, the compound was classed as inactive.
Then `CN1CCN(C2=C(Cl)C(=O)C(c3cnc(N4CCCCC4)s3)=C(Cl)C2=O)CC1`, with “inactive”.
Then `COc1ccc(-c2cc(C(F)(F)F)nc(S(C)(=O)=O)n2)cc1OC`, with “inactive”.
Then `CCOc1cc(C(=O)N2CCc3cc(OC)c(OC)cc3C2)ccc1OC(F)F`, with “active”.
Regarding `CN(C)c1ccc(/C=N/n2ncc3ccccc32)cc1`, the compound was classed as active.
As for `Oc1c(C(c2ccco2)N2CCOCC2)sc2ncnn12` (stereo not drawn), the entry is “inactive”.
`CN(C)CCNS(=O)(=O)c1ccc(Cl)cc1`: the result was inactive.
With `O=C(COc1ccc(Cl)cc1)NCc1nnc(SCC(=O)NCc2ccc3c(c2)OCO3)o1`, the result was inactive.
Then `COc1ccccc1C(=O)N1CCN(c2cccc(Cl)c2)CC1`, with “inactive”.
Then `COc1cccc(OCCSc2nnc3sc4ccccc4n23)c1`, with “inactive”.
As for `Nc1c(C(=O)Nc2ccccc2)sc2nc3c(c(-c4ccco4)c12)CCC3`, the entry is “inactive”; as for `CCOC(=O)c1c(C)sc2c1N(C(=O)CCl)c1cc(Cl)ccc1S2`, “active”; as for `CC(=O)Nc1ccc(NC(=O)c2ccccc2C)cc1`, “inactive”.
With `COc1ccc(-c2nc(C#N)c(N3CCOCC3)o2)cc1OC`, the compound was called inactive.
